Measurements reported in the supplement of paper PMC11006884.
Of roughly 6,500 targets only a part is listed; those with a hit were picked by preference. About 2% of all pairs of compound and target were hits. A number with no mark means an inactive call.

Compound: COC(=O)C#Cc1ccccc1 [methyl 3-phenylpropiolate]
Test: log2 ratio of iodoacetamide-alkyne labeling of the cysteine site, DMSO over compound (competition); higher = stronger covalent engagement of the cysteine by the compound, active = 1 or more
Conditions: 500 µM; treatment time 1 h; system: HEK293T cell lysate
How it was run: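 Reporter intensities give each cysteine's log2 competition ratio as the mean of control channels over the mean of compound channels. The samples were HEK293T lysate (2 mg/mL) given vehicle or electrophile (500 µM, 1 h, ambient temperature), then iodoacetamide alkyne (1 h), followed by click coupling to sCIP-TMT reagents, pooling, trypsin digestion overnight at 37 °C, streptavidin enrichment, acid elution, Orbitrap Eclipse LC-MS/MS with FAIMS and FragPipe quantification. Duplicate channels and three replicates were run, and cysteines quantified in only one replicate were discarded.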

UniProt P85037, sequence (P85037 whole entry, looked up): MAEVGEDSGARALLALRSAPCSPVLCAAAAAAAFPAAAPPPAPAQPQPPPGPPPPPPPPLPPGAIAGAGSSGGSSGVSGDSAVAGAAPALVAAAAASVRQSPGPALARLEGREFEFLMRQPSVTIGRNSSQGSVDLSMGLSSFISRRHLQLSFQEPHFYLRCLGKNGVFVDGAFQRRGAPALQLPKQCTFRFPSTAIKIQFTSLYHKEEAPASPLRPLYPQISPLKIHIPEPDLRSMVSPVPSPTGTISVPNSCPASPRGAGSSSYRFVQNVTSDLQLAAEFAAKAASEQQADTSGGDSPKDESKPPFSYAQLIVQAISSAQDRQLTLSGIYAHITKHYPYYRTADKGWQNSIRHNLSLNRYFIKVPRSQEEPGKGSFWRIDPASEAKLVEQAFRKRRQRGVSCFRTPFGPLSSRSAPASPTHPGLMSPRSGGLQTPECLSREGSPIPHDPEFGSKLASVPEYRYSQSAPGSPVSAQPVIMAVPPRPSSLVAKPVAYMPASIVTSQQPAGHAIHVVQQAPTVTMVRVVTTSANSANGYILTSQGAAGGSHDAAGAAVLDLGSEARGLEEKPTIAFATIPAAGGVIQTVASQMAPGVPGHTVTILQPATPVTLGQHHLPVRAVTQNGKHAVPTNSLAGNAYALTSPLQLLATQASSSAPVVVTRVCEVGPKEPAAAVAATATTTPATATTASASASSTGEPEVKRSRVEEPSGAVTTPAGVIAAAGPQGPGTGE
UniProt Q2TAA2, sequence (Q2TAA2 whole entry, looked up): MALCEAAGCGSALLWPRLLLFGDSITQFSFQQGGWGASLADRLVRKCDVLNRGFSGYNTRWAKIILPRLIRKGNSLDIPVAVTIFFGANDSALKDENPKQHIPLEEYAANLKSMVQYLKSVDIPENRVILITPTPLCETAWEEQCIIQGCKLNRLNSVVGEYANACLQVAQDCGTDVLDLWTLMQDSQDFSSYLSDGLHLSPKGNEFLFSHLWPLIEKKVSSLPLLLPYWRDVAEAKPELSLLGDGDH
UniProt Q15102, sequence (Q15102 whole entry, looked up): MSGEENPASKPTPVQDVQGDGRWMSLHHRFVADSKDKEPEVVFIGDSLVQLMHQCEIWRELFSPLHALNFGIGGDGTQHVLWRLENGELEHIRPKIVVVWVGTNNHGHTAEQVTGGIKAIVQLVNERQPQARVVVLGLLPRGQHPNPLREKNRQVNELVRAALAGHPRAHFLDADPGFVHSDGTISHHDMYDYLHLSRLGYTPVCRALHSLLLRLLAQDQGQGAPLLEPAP
UniProt Q15020, sequence (Q15020 whole entry, looked up): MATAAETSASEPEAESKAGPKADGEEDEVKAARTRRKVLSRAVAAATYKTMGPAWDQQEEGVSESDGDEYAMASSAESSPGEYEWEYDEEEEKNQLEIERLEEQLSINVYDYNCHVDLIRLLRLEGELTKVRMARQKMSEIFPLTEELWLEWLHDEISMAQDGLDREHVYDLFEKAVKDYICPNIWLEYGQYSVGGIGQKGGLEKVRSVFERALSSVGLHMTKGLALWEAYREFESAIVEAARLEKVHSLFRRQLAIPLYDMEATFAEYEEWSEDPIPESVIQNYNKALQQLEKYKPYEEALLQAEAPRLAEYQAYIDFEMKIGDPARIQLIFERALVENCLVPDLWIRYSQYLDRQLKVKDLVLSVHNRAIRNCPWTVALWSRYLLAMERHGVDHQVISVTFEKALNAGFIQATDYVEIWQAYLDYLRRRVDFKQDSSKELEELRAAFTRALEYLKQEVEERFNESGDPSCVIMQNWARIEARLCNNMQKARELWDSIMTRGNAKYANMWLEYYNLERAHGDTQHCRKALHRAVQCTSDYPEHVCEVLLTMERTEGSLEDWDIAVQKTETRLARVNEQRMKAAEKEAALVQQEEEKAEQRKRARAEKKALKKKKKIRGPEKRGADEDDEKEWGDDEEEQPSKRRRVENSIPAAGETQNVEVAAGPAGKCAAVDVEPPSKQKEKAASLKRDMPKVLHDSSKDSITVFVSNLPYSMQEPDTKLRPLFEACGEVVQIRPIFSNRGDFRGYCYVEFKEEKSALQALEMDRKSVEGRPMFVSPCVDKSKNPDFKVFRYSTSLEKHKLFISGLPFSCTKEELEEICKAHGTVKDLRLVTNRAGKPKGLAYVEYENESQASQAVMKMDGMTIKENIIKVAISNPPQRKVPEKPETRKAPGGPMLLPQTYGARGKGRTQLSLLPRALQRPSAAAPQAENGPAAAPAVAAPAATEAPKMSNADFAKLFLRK
UniProt Q15058, sequence (Q15058 whole entry, looked up): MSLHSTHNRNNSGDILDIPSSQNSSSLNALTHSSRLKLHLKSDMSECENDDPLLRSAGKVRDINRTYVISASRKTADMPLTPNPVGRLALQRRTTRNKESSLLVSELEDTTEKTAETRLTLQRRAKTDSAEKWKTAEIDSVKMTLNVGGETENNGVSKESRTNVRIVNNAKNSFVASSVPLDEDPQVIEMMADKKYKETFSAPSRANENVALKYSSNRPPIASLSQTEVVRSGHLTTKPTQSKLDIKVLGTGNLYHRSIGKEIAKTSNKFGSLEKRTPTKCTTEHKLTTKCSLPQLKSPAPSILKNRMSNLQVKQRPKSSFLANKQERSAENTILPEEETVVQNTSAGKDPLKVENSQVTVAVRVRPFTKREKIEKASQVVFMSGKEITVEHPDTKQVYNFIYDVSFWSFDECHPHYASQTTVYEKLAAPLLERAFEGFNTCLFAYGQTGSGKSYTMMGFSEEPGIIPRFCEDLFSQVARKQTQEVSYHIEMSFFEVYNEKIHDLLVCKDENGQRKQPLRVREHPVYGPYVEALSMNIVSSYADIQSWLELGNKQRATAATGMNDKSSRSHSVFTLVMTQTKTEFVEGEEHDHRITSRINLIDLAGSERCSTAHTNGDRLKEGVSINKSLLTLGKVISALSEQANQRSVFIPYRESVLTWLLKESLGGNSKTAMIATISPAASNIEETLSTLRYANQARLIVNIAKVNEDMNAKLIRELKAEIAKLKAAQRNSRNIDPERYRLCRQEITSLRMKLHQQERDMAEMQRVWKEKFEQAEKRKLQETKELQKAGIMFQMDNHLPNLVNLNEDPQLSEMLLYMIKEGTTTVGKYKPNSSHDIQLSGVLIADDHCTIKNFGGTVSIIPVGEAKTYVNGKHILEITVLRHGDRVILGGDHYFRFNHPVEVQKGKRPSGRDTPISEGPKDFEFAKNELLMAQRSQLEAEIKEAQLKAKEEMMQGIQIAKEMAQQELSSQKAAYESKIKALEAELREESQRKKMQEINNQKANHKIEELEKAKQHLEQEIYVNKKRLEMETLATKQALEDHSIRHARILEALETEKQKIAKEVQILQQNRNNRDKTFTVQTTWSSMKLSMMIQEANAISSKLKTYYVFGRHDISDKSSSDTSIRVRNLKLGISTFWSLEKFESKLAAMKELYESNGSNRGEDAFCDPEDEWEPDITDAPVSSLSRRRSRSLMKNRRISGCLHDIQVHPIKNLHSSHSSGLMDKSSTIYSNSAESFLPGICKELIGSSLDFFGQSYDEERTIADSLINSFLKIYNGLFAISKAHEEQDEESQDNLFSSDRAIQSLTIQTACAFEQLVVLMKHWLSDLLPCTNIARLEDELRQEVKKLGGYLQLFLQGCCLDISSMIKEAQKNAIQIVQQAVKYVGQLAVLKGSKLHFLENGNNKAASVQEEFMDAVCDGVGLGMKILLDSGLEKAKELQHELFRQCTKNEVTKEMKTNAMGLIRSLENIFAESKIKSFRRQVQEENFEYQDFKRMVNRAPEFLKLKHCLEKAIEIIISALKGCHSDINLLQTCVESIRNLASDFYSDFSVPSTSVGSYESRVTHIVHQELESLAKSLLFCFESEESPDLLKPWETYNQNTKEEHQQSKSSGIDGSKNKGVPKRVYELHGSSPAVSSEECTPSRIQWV
UniProt Q14137, sequence (Q14137 whole entry, looked up): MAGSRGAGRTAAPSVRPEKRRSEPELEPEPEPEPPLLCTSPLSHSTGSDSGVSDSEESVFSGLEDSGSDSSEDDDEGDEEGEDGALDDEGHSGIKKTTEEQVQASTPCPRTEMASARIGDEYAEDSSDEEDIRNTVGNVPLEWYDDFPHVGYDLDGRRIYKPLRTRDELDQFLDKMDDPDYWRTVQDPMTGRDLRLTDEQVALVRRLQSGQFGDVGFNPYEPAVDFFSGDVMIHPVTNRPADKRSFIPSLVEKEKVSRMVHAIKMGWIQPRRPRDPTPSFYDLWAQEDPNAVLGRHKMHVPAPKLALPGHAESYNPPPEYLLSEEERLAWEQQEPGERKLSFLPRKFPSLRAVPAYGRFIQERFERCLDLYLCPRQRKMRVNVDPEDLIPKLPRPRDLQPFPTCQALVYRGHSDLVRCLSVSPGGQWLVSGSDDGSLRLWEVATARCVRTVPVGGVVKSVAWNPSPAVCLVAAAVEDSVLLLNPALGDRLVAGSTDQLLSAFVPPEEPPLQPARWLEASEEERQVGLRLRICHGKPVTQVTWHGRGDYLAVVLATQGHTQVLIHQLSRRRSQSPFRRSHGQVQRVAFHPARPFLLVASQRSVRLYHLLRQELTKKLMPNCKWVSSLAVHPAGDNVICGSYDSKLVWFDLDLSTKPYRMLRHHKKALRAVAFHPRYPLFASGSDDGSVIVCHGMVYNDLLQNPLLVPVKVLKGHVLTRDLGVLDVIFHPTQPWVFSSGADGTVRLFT
UniProt P53041, sequence (P53041 whole entry, looked up): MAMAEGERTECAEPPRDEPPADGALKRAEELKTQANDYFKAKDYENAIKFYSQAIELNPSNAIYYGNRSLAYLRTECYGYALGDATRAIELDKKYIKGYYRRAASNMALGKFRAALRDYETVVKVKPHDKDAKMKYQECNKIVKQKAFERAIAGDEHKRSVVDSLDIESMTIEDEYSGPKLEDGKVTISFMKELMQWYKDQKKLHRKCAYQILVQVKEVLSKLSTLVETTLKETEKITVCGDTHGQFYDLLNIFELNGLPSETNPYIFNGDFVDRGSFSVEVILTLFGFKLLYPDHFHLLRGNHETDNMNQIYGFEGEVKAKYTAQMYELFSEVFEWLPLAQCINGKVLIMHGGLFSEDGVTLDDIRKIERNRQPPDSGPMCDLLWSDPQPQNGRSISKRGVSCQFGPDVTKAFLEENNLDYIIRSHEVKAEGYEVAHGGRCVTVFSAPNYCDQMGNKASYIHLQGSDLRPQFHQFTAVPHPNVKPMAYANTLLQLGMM

Row | Target | log2 ratio of iodoacetamide-alkyne labeling
1 | PPP5C C77 (UniProt P53041) | 0.135
2 | TARBP1 C483 (UniProt Q13395) | 1.21 (active)
3 | PAFAH1B3 C55 (UniProt Q15102) | 0.0597
4 | UniProt Q15365_C118 | 1.72 (active)
5 | UniProt Q12905_C271 | 0.137
6 | ZNF638 C1930 (UniProt Q14966) | -0.212
7 | BMS1 C895 (UniProt Q14692) | 0.11
8 | DST C7524 (UniProt Q03001) | 0.174
9 | UniProt P62280_C60 | 2.21 (active)
10 | SEC24C C433 (UniProt P53992) | 1.1 (active)
11 | SART3 C472 (UniProt Q15020) | 0.326
12 | RPL7A C174 (UniProt P62424) | -0.0802
13 | TBL3 C696 (UniProt Q12788) | 0.373
14 | NCAPH C316 (UniProt Q15003) | -0.0371
15 | FOXK1 C439 (UniProt P85037) | 0.622
16 | EFTUD2 C144 (UniProt Q15029) | 0.297
17 | USP10 C254 (UniProt Q14694) | 0.49
18 | KIF14 C442 (UniProt Q15058) | 0.0677

Row | Target | log2 ratio of iodoacetamide-alkyne labeling
19 | IAH1 C4 (UniProt Q2TAA2) | 2.43 (active)
20 | UniProt P78527_C3281 | 0.287
21 | UniProt Q15042_C335 | 0.153
22 | DYNC1H1 C1977 (UniProt Q14204) | 0.124
23 | FHL1 C71 (UniProt Q13642) | 0.0627
24 | UniProt P55196_C942 | 1.05 (active)
25 | UniProt Q16512_C602 | 0.0536
26 | UniProt Q13247_C61 | -0.0753
27 | PRDX4 C51 (UniProt Q13162) | 1.66 (active)
28 | SEC23B C767 (UniProt Q15437) | 0.00601
29 | RRP1B C628 (UniProt Q14684) | 0.838
30 | ESPL1 C294 (UniProt Q14674) | 0.577
31 | UniProt P83731_C6 | 0.668
32 | KIF23 C42 (UniProt Q02241) | 0.234
33 | SPECC1 C740 (UniProt Q5M775) | -0.0117
34 | UniProt Q13242_C138 | 0.112
35 | RRP1B C583 (UniProt Q14684) | 0.481
36 | BOP1 C373 (UniProt Q14137) | 0.0315
